Compound activity (PubChem BioAssay)
HCV inh = qHTS Assay for Inhibitors of Hepatitis C Virus (HCV); Huh7.5.1 HCVcc-Cre infection, luciferase reporter, 44 h; hit rate 3.4% among 340,000; AID 651820, 2012; Potency, µM (doses to about 41.8 µM), inactives show at the highest dose activity change, negative = inhibition, most hits filed as inhibitors; active = well fitted inhibition curve with a large enough effect; inconclusive = small, poorly fitted or top-dose-only effect, or another doubt; inactive = no such curve, though single readings can be large or run the other way; also: potency is read from the fitted curve at half-maximal effect
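Cells seeded at 1,000/well and cultured 4 h, then compounds added followed by HCVcc-Cre virus (~0.5 moi). After 44 h further culture, luciferase substrate was added, plates held 15 min at room temperature, and luminescence read for 15 sec.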
Lassa entry inh = qHTS for Inhibitors of binding or entry into cells for Lassa Virus; Potency, µM (titrated, usually from 37.9 µM), inactives show at the highest dose activity change, negative = inhibition, hits mostly inhibitors; hit rate 1.2% among 300,000; Lassa virus pseudotype entry inhibition, cell reporter; calls by dose curve; tested in HEK293 cells; also: potency is read from the fitted curve at half-maximal effect; nearly all actives have a fitted effect of over 50% in size
FMDV antiviral = High Throughput Screening for Foot and Mouth Disease Virus Antivirals; FMDV antiviral cell-based qHTS; hit rate 1.2% among 410,000; Potency, µM (highest dose often 57.9 µM), without a hit: at the top dose activity change, negative = inhibition, most hits filed as inhibitors; calls by dose curve; tested in HEK293T cells; also: read-out not given here; potency is read from the fitted curve at half-maximal effect; nearly all actives have a fitted effect of over 45% in size
HCMV antiviral = qHTS Assay for inhibitors of the human cytomegalovirus (HCMV) | HFF cells, HCMV-luciferase reporter, 72 h; active compounds read low | activity change, negative = inhibition, % at 57.5 µM | AID 1259415, 2018 | hit rate 4.5% among 410,000; in the data active = activity change below about -60%; inconclusive = no clear call, values can overlap the other calls; inactive = above about -39%
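Screen run at 2 compound doses on HFFs infected with reporter HCMV, MOI 1 PFU/cell. Luciferase activity from cell lysates at 72 h post infection gave inhibition relative to buffer-only and Salinomycin wells.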
Marburg entry inh = qHTS for inhibitors of binding or entry into cells for Marburg Virus; Marburg virus pseudotyped entry inhibition, cell reporter; Potency, µM (top dose mostly 37.8 µM), for the others: top-dose activity change, negative = inhibition, most hits filed as inhibitors; hit rate 1.8% among 300,000; calls by dose curve; tested in HEK293 cells; also: potency is read from the fitted curve at half-maximal effect
* marks the source's active call; other numbers are inactive results; ? = inconclusive; . = not tested or not shown; + = active, no number; ! = not confirmed by another sample; [ ] = another dose, or the depositor's remark. Most compounds without a hit are left out; they make up all but 7.9% or so of the library. % is scaled to controls: 0 for no effect and ±100 for the full control effect.

SMILES	HCV inh	Lassa entry inh	FMDV antiviral	HCMV antiviral	Marburg entry inh
CCn1c(C)c(C)c2cc(C(=O)NCCCN3CCCCC3C)ccc21 (configuration not stated)	-24.8%	-18.4%[46.1 µM]	-5.6%	+!	.
CC1(C(=O)NC2CCCC2)CCC(=O)N1CCc1c[nH]c2ccccc12 (configuration not stated)	.	.	-16.3%	15.2	.
CN(C)CCNc1nc2sc3c(c2c(=O)n1CCc1ccccc1)CCCCC3	?	.	-22.9%	-98.9*	.
Cn1c(=O)n(Cc2ccccc2)c(=O)c2c1nc1n2CCN1c1ccccc1	.	11.5%[46.1 µM]	8.3%	?	.
COc1ccc(/C=C/C(=O)OCC(=O)c2ccc3c(c2)NC(=O)CO3)c(OC)c1	11.2µM*	.	-22.2%	?	.
CC(C)NC(=O)c1cn([C@H]2CC[C@@H](NC(=O)/C=C/c3cccs3)CC2)nn1	.	.	0.0%	.	.
COC(=O)c1cccc(Nc2cc(C)nc(-c3ccccc3O)n2)c1	0.794µM*	-21.9%	-15.8%	33.1	?
CCN(CC)CCN1c2ccccc2Sc2ccccc21	.	?	-17.6%	21.4	?
O=C(c1cccs1)C1CCCN(Cc2nc(Cc3ccccc3F)no2)C1 (configuration not stated)	11.2%	.	0.8%	-35.1	.
CCS(=O)(=O)N1CCC(C(=O)NCc2ccc3c(c2)OCO3)CC1	13.5%	6.6%	3.6%	20.4	-1.8%
O=C(CN1C(=O)C(=O)N(C2CCCC2)C1=O)Nc1ccc(Cl)cc1C(F)(F)F	-6.2%	4.2%	-3.5%	0.0	9.4%
COc1ccc(CNC(=O)COC(=O)c2c(NC(C)=O)sc(C)c2C)cc1OC	.	.	?	4.3	.
COC(=O)c1ccc(N=c2sc(C(=O)OC)cc(=O)n2C)cc1	10.6%	.	31.6µM*	20.5	.
CCOC(=O)C1=C(C)NC(=S)NC1c1ccco1 (configuration not stated)	-8.5%	-2.0%[46.1 µM]	-21.0%	53.1	16.3%[46.1 µM]
CCOc1ccc(OCc2cccc(C(=O)N3CCCCCC3)c2)cc1	-33.7%	3.55µM*	-72.3%	-3.5	?
COc1cccc(CNCCSc2nnnn2C)c1OCc1ccccc1	.	?	-11.4%	0.3	?
C=CCN=C1S/C(=C/c2cccc([N+](=O)[O-])c2)C(=O)N1CC=C	?	.	?	-74.4*	.
O=C(Cc1cc(=O)oc2cc(O)ccc12)NN=Cc1ccc(N(CCCl)CCCl)cc1	-14.2%	?	-25.9%	?	4.47µM*
CCN(C(=O)COC(=O)c1c(-c2ccccc2)noc1C)C1CCS(=O)(=O)C1 (configuration not stated)	-4.0%	-2.4%	6.7%	4.7	2.3%
Cc1ccc2nc(N/N=C\c3ccc([N+](=O)[O-])o3)nc(-c3ccccc3)c2c1	?	?	-29.3%	?	10µM*
Cc1c(N2C(=O)/C(=C\C3CC=CCC3)SC2=S)c(=O)n(-c2ccccc2)n1C (configuration not stated)	-12.6%	2.7%	25.1µM*	39.9	?
COc1cc(OC)c(C(=O)O/N=C(\N)c2ccccn2)cc1OC	-9.8%	.	56.5%	57.4	.
COc1ccc2c(c1)C(=NO)c1cc(OC)ccc1-2	8.91µM*	14.5%	8.4%	?	-24.2%
Cc1ccc(/C=C2\SC(=S)N(CCCC(=O)Nc3ccccc3C(=O)O)C2=O)cc1	0.6%	.	?	?	.
Cc1cc(CNC(=O)CCN2Cc3cc(Cl)ccc3OC(C)C2)nn1C (configuration not stated)	.	.	19.0%	.	.
SMILES	HCV inh	Lassa entry inh	FMDV antiviral	HCMV antiviral	Marburg entry inh
C=CCOc1ccc2c(c1)C(=NO)c1cc(OCC=C)ccc1-2	?	.	-20.1%	-18.6	-0.4%
O=C(NCc1cccnc1)/C(=C/c1ccc(-c2cccc(Cl)c2)o1)S(=O)(=O)c1ccccc1	27.8%	11.6%	?	-4.8	?
CN(C)c1oc(-c2ccccc2Cl)nc1C#N	25.1µM*	5.1%	14.0%	-28.8	-4.4%
O=C(NCC(F)(F)F)c1ccc2sc([C@@H]3O[C@H](CO)[C@H](O)[C@H](O)[C@H]3O)nc2c1	.	.	-13.4%	?	.
N#Cc1ccsc1NC(=O)c1cccc([N+](=O)[O-])c1	10µM*	0.0%	-21.1%	27.3	-7.7%[46.1 µM]
COc1cccc(Cn2c(=O)c(-c3cc(F)cc(F)c3)nc3cnc(N4CCNCC4)nc32)c1	.	.	-10.5%	.	.
Fc1ccc(C(Nc2ccccc2Cl)c2nnc(-c3ccccc3Cl)o2)cc1 (configuration not stated)	.	-25.6%[46.1 µM]	-14.2%	-4.3	?
NC(=O)NC(=O)CSc1nc2sc(-c3ccccc3)cc2c(=O)n1-c1ccccc1	1.3%	-9.6%[46.1 µM]	?	-70.0*	4.0%[46.1 µM]
O=C(COC(=O)c1ccccc1C(=O)N1CCN(c2ccc(F)cc2)CC1)NCc1ccccc1	-8.8%	?	25.1µM*	3.8	?
Cc1cc(C(=O)Nc2ccccc2-c2nc(CNC(=O)c3cscn3)c(C)o2)c(C)o1	.	.	32.3%	.	.
O=C(CCc1nc2ccccc2c(=O)[nH]1)NNC(=O)COc1cccc(F)c1	2.5%	.	-12.3%	-22.4	.
N#Cc1ccsc1NC(=O)c1ccc(Cl)c([N+](=O)[O-])c1	-3.3%	.	-12.6%	-27.4	.
CNc1oc(-c2cccs2)nc1S(=O)(=O)c1ccccc1	-5.6%	.	15.7%	-9.4	0.6%[46.1 µM]
CCN(CC(=O)Nc1ccc(OC)cc1)C(=O)c1ccc(N2CCCC2=O)cc1	-6.6%	.	5.8%	3.1	.
COC(=O)N[C@@H](c1ccccc1)[C@]1(C(C)=O)CCCC1=O	.	.	.	.	-4.1%[14.2 µM]
COc1ccccc1CNS(=O)(=O)c1ccc(-c2cc(C)no2)cc1	?	.	?	-60.4*	.
CC1(C)CC(=O)C2=C(C1)NC1=C(C(=O)c3ccccc31)C2c1cccnc1 (configuration not stated)	-15.7%	.	-18.2%	?	.
COCCn1c(=O)[nH]c2cc(C(=O)OC)ccc2c1=O	12.3%	13.9%	-0.8%	-7.3	4.4%
COc1ccc(CNCC(O)(c2ccccc2)c2ccc(F)cc2)cc1 (configuration not stated)	7.9%	14.4%[46.1 µM]	-4.3%	?	11.2µM*
COc1ccc(COC(=O)N/C=C/c2ccco2)cc1	4.1%	1.16µM*	10.3%	-12.3	2.4%[46.1 µM]
CCOC(=O)c1ccc(NC(=S)N(CCN2CCCCCC2)Cc2cccs2)cc1	?	?	21.4%	?	8.91µM*
